Bioassay records deposited in PubChem BioAssay by National Center for Advancing Translational Sciences (NCATS).
Compounds with a hit are over-represented: about 2.8% of the library has one in this group of screens.
Pol kappa inh – DNA polymerase kappa (human) inhibition | Q9UBT6 | purified Pol kappa, fluorescent DNA synthesis assay, 10 min | Potency, µM (highest dose often 107 µM), inactives show top-dose activity, negative = inhibition, usual class: inhibitors | 400,000 compounds, 0.53% hits; also: potency is read from the fitted curve at half-maximal effect; % is scaled to controls: 0 for no effect and ±100 for the full control effect
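Here, compound and 10 nM enzyme are combined for 15 min at room temperature; adding 50 nM substrate (final) starts DNA synthesis, tracked by fluorescence at 0 and 10 min against buffer-only wells.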
WRN inhibitor – blocks human WRN helicase | Q14191 | WRN helicase unwinding, fluorescent forked duplex, kinetic | Potency, µM (titrated, usually from 114 µM), inactives show at the highest dose activity change, negative = inhibition, actives largely listed as inhibitors | 360,000 compounds, 0.46% hits | AID 651768; also: potency is read from the fitted curve at half-maximal effect; % is scaled to controls: 0 for no effect and ±100 for the full control effect; nearly all actives have a fitted effect of over 55% in size
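Fluorescence dequenching readout, ex 525 nm/em 598 nm, kinetic mode: forked duplex DNA (100 nM final) with adjacent fluorophore and quencher unwound by WRN (20 nM final) with 2 mM ATP. Compound preincubation 15 min, room temperature.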
Pol beta inh – DNA polymerase beta (human) inhibition; Pol beta primer extension/strand displacement, fluorescence kinetic; Potency, µM (highest dose often 114 µM), for the others: top-dose activity change, negative = inhibition, actives largely listed as inhibitors; 340,000 compounds, 1.3% hits; AID 485314; also: potency is read from the fitted curve at half-maximal effect; % is scaled to controls: 0 for no effect and ±100 for the full control effect
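10 nM enzyme + cpd, 15 min RT; start with substrate 50 nM final; read 0 min and after 10 min RT. Corrected, normalized data; 4-parameter Hill curve fit.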
PI5P4K alpha inh – PI5P4K alpha (human) kinase inhibition; P48426; PI5P4Kalpha enzyme, ADP-Glo luminescence, 60 min; active compounds read low; max response, %; 330,000 compounds, 1.2% hits; AID 652105; active = max response of -50% or lower; inconclusive = between -30% and -50%; inactive = -30% or higher; also: value at the top dose of about 77 µM; % is scaled to controls: 0 for no effect and ±100 for the full control effect
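Controls without substrate or without enzyme flank wells where PI5P4Kalpha converts substrate using 5 microM ATP (final). Incubation lasts 60 minutes at room temperature; ADP formed is read by ADP-Glo luminescence.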
POLH inh – inhibitors of human DNA polymerase eta | recombinant Pol eta, fluorescent DNA replication assay | Potency, µM (doses to about 114 µM), without a hit: top-dose activity change, negative = inhibition, actives largely listed as inhibitors | 390,000 compounds, 1.2% hits | AID 588591; also: potency is read from the fitted curve at half-maximal effect; % is scaled to controls: 0 for no effect and ±100 for the full control effect
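Pol eta (10 nM) was preincubated with compounds for 15 min at room temperature, after which fluorescent replication substrate (50 nM final) was added to start the reaction. Fluorescence was read kinetically at 0 and 10 min.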
POLI inh – blocks human DNA polymerase iota activity. Q9UNA4. 390,000 compounds, 1% hits. Pol iota fluorescent replication assay, 10 min. Potency, µM (doses to about 115 µM), inactives show at the top dose activity, negative = inhibition, actives largely listed as inhibitors; also: potency is read from the fitted curve at half-maximal effect
Target sequence (Q9UNA4 whole entry, looked up): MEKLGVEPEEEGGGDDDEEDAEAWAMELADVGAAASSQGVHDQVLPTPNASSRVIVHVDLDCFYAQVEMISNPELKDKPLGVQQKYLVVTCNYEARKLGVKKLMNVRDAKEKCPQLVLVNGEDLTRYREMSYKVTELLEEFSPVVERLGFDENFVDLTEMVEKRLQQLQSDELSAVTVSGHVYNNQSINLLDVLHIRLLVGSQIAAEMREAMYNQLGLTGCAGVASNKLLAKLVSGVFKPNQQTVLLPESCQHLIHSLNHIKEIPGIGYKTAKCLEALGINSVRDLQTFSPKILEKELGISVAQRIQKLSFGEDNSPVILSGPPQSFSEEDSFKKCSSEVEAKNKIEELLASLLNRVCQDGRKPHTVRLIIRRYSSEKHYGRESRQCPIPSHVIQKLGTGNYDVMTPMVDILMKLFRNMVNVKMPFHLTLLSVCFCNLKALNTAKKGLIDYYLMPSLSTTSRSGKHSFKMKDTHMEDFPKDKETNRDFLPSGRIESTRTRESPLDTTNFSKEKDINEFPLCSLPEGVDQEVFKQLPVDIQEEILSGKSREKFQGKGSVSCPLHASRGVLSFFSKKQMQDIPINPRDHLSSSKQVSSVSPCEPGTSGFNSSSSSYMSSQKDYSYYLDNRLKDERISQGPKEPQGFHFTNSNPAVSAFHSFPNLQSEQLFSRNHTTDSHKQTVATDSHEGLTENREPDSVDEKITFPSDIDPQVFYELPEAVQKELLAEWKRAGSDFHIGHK
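Fluorescent replication assay read twice, at 0 min and 10 min after adding 50 nM (final) substrate. Enzyme (10 nM) and compounds were first incubated 15 min at room temperature; enzyme-free buffer wells were negative controls.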
Active calls of the source: *; ? = inconclusive; nt = no result given; ! = not active in a repeat; [ ] = dose if it differs, or a comment. Unless noted, calls follow the shape of the dose curve; as a rule, active = well fitted curve in the direction sought with a large enough effect; inconclusive = small, poorly fitted or top-dose-only effect, or another doubt; inactive = no such curve, though single readings can be large; an effect the other way counts as inactive or inconclusive.

SMILES | Pol kappa inh | WRN inhibitor | Pol beta inh | PI5P4K alpha inh | POLH inh | POLI inh
CCOc1ccc(N(C(=O)c2ccc(OC)cc2)S(=O)(=O)c2ccc3c(c2)n(C)c(=O)n3C)cc1 | -15% | nt | ? | nt | nt | 3%
CCCCSc1n[nH]c(=S)c2nc[nH]c12 | -9% | -6% | nt | -63* | -11% | ?
COc1ccccc1OC(C)C(=O)N1CCN(CCc2ccccn2)CC1 (centres undefined) | -16% | nt | -8% | nt | -14% | 33%
O=C(c1ccc(Cl)cc1)N1CCC(c2ccncc2)CC1 | -19%[60.1 µM] | nt | 38% | nt | -8% | 1%
COC(=O)c1ccc(=O)c2nc3/c(=C/O)c(O)cc(=O)c3[nH]c12 | 14µM* | ? | ? | -74* | 28µM* | ?
CCc1nn(CC(=O)NCc2ccco2)c(=O)c2cc3c(OC)cccc3n12 | 2% | nt | 25% | nt | -9% | 12%
COc1ccc(C)cc1-n1nnnc1SC/C(O)=C(\C#N)c1nc2ccccc2[nH]1 | ? | -14% | ? | ? | ? | ?
CC(CCc1ccco1)NC(=O)CCc1nnc2ccc(NCc3ccc(Cl)cc3)nn12 (centres undefined) | 79µM* | -3%[11.6 µM] | 40% | 2 | -2% | 25µM*
Oc1ccc(-c2nc(-c3ccc(O)c(O)c3)cs2)cc1 | ? | ? | 40µM* | ? | ? | ?
CCNc1nc(NCC)n2c(SCC(=O)Nc3cccc(F)c3)nnc2n1 | ? | -31% | nt | -9 | ? | 45µM*
COc1ccc(CCNC(=O)Cn2cc(S(=O)(=O)Cc3cccc(Cl)c3)c3ccccc32)cc1OC | -9% | nt | 0% | nt | -22% | 31%
CCOc1ccc(N(C)c2ccc(/C=C3/SC(=S)NC3=O)cc2)cc1 | -39% | ? | ? | -55* | -25% | ?
Cc1csc2nc(COC(=O)c3ccccc3NC(=O)COc3ccccc3F)cc(=O)n12 | 6%[60.1 µM] | nt | 25µM* | nt | -14% | -15%
CCSc1nc(-c2ccco2)ccc1C#N | -32% | -35% | ? | -73* | ? | ?
O=C(O)c1ccc(N=N/C(=N\Nc2ccc(C(=O)O)cc2)c2ccccc2)cc1 | -12% | -13% | nt | -80* | -9% | -12%
Cc1nc2ccccc2nc1/C=C/c1ccc(N(C)C)cc1 | -10% | nt | nt | nt | nt | 20%
COc1ccc(S(=O)(=O)NC(C)C(=O)NCc2ccncc2)cc1OC (centres undefined) | 1% | 0% | 0% | 4 | -16% | 89µM*
S=C1SCN(Cc2ccccc2)CN1Cc1ccco1 | nt | -6%[11.6 µM] | nt | -75* | ? | nt
C[C@@H]1O[C@@H](OC[C@H]2O[C@@H](Oc3c(-c4ccc(O)c(O)c4)oc4cc(O)cc(O)c4c3=O)[C@H](O)[C@@H](O)[C@@H]2O)[C@H](O)[C@H](O)[C@H]1O | 24µM*! | -4% | 8.9µM* | -1 | -10% | 9%
NNc1ccccc1C(F)(F)F | -3% | ? | 20µM* | 3 | 4% | 69%
COc1cc(/C=C2/C=Cc3ccccc32)ccc1N(C)C | ? | nt | nt | nt | nt | 71µM*
CCCCCCCCCCCNC(=O)c1ccoc1C | -18% | 50µM* | 4% | -19 | ? | 6%
CCCC[C@@H]1C[C@H]1[C@@H](NC(=O)c1ccco1)c1ccc(C(=O)OC)cc1 | -18% | -18% | nt | ? | 32µM* | 12%
COc1cc2c(cc1OC)n(CC(=O)c1ccc(C)cc1C)c(=O)n1nc(CCn3nc(C)cc3C)nc21 | -3%[60.1 µM] | nt | -1% | nt | -2% | -3%
S=c1[nH]nc2ccc3ccccc3n12 | nt | 4% | nt | -61* | nt | nt
CN(C)c1ccc(C(CNC(=O)c2c(F)cccc2Cl)N2CCOCC2)cc1 (centres undefined) | -9%[60.1 µM] | nt | 14% | nt | -17% | 17%
